Data taken from PubChem BioAssay (NCI).
About 83,000 compounds went through this panel and 20% of them were active in at least one assay; those are over-represented in the sample as a whole.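 Single-concentration screen, 48 h exposure, 96-well plates. Endpoint: percent growth. Below 10 = active.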 Unmarked numbers belong to inactive results. Calls of active or inactive are those of the source.

Each molecule was assayed on UO-31 renal (assay: NCI-60 one-dose screen, 48 h (100 = growth as untreated, 0 = no growth, -100 = all killed)). Settings: 10 µM unless noted.

With CCS(=O)(=O)Nc1cccc(Nc2c3cccc(C)c3nc3c(C)cccc23)c1OC as the molecule, how does the growth read?
Its growth is 10.7%.

Cc1nn(-c2ccccc2)c2nc3c(nc12)C1=NCCN1C(c1ccc(Cl)cc1)N3 (stereo not drawn) was tested. Which growth did it give?
The growth was 59.2%.

How did the growth turn out when O=C(Nc1cccc(C2=NCCN2)c1)c1ccc(N=Nc2ccc(C(=O)Nc3cccc(C4=NCCN4)c3)cc2)cc1 was run?
The growth was 72.8%.

COC(=O)[C@@H](Cc1c[nH]c2ccccc12)NC(=O)/C=C/c1ccccc1 was tested. Which growth did it give?
The growth was 36.8%.

How did the growth turn out when CCOC(=O)C(CCCCC(NC(C)=O)(C(=O)OCC)C(=O)OCC)(NC(C)=O)C(=O)OCC was run?
Its growth is 87.3%.

With CC(C)N(C(=S)SSC(=S)N(C(C)C)C(C)C)C(C)C as the molecule, how does the growth read?
The growth was 80.3%.

Which growth does the source give for CCOC(OCC)c1cnc2nc(NC(C)=O)[nH]c(=O)c2n1 here?
Its growth is 82.6%.

CC(C)(C)c1cc(C[P+](c2ccccc2)(c2ccccc2)c2ccccc2)cc(C(C)(C)C)c1O was tested. Which growth did it give?
Its growth is -11.4% (active).

How did the growth turn out when N#Cc1ccc(-c2ccc(-c3cccs3)o2)cc1F was run?
The growth was 73.7%.

How did the growth turn out when CCN(C(=O)CCl)C(C)(C)C(SSSC(c1ccc(Cl)cc1)C(C)(C)N(CC)C(=O)CCl)c1ccc(Cl)cc1 (stereo not drawn) was run?
The growth was 66.9%.

Which growth does the source give for N=C(N)c1ccc(-c2ccc(-c3ccco3)o2)cc1F here?
The growth was -57.2% (active).

COc1ccc(/C=C/c2nc(NCCCN(C)C)c3ccccc3n2)cc1 was tested. Which growth did it give?
The growth was 81.9%.

COc1cc2c(cc1OC)-c1cc(OC)c(OC)cc1C(CN(C)C)C2 (stereo not drawn) was tested. Which growth did it give?
Its growth is 68.1% [100 µM].

With CCCCCCCCN=C(NCCCCCCCC)SCc1cccc2ccccc12 as the molecule, how does the growth read?
The growth was -57.2% (active).

N=C(N)c1ccc(-c2ccc(-c3cccs3)s2)cc1F was tested. Which growth did it give?
Its growth is -89.7% (active).

How did the growth turn out when COc1ccc2nc(-c3ccc(-c4noc(-c5ccc(Cl)cc5)n4)cc3)[nH]c2c1 was run?
The growth was 55.8%.

Which growth does the source give for Cc1cccc2nc3ccccc3c(Nc3ccc(NS(C)(=O)=O)cc3)c12 here?
The growth was 21.6%.

With CC(C)CCSc1nc(Nc2ccccc2)c(C#N)c(-c2ccc(F)cc2)n1 as the molecule, how does the growth read?
The growth was 30%.

How did the growth turn out when COc1cc(OC)cc(-c2ccc(-c3ccc(C(=N)N)s3)s2)c1 was run?
The growth was -85.8% (active).

With COc1ccc(-c2ccc(-c3ccc(C(=N)N)s3)s2)cc1 as the molecule, how does the growth read?
The growth was -71.4% (active).

Which growth does the source give for C#CCO[C@H]1CC[C@H](OCC#C)[C@@H]2[C@H]1[C@H]1C[C@@H]3[C@@]4(C)CCC[C@@](C)(C(=O)OC)[C@@H]4CC[C@@]23C=C1C(C)C here?
Its growth is 50.5%.

How did the growth turn out when COC(=O)[C@H](Cc1cn(C)cn1)NC(=O)[C@H](CC(C)C)NC(=O)Nc1cc(C(F)(F)F)cc(C(F)(F)F)c1 was run?
Its growth is -96.7% [100 µM] (active).

With O=C1CCCN1C1CCN2CCCc3cccc1c32 (stereo not drawn) as the molecule, how does the growth read?
Its growth is 81.3%.

O=C(CCCN1CCC(O)(c2ccc(Br)cc2)CC1)c1ccc(F)cc1 was tested. Which growth did it give?
The growth was 45.6%.

Which growth does the source give for COc1ccc(/C=N/NC(N)=S)c(OC)n1 here?
The growth was 95.2%.

With CCN1C(=O)N(CC)C2C1N=C(SC)N2/N=C/C=C/c1ccccc1OC (stereo not drawn) as the molecule, how does the growth read?
The growth was 41.8%.

For C/C(=N\Nc1ccc([N+](=O)[O-])cn1)c1ccc(N)cc1, which growth is on record?
The growth was 87.7%.

With N/C(=N\O)c1ncc(-c2ccc(C(F)(F)F)cc2)c(NC2CCCCCC2)n1 as the molecule, how does the growth read?
Its growth is -92.1% [100 µM] (active).

How did the growth turn out when O=[N+]([O-])c1ccc(Sc2nc(Cl)nc(NC3CCCC3)n2)cc1 was run?
Its growth is -83.7% [100 µM] (active).

Cc1cc2nc(CN)[nH]c2cc1C was tested. Which growth did it give?
The growth was 101%.

ClC1=NC(Cl)C(Cl)=N/C1=N\c1ncn[nH]1 (stereo not drawn) was tested. Which growth did it give?
The growth was -81.7% (active).

COc1ccc(CNc2c3ccccc3nc3ccccc23)cc1F was tested. Which growth did it give?
Its growth is 13.5%.

How did the growth turn out when CCOC(=O)C1C(=O)C=C(c2ccccc2)CC1c1sc(N(C)Cc2ccccc2)nc1Cl (stereo not drawn) was run?
Its growth is 76.1%.

How did the growth turn out when CCOC(=O)c1cc(C(=O)OCC)c(C)nc1C was run?
Its growth is 96.5%.

How did the growth turn out when O=C1OCC2=C1C(c1ccccc1)c1cc3c(cc1N2CCO)CCC3 (stereo not drawn) was run?
Its growth is 38.1%.

Which growth does the source give for O=C(CC(=O)c1ccccc1F)Nc1ccc([N+](=O)[O-])cc1 here?
The growth was 89.3%.

Cc1cc(Nc2c3ccccc3nc3ccccc23)ccc1NS(C)(=O)=O was tested. Which growth did it give?
Its growth is 22.7%.

COC(=O)CSc1ccc(Cl)cc1 was tested. Which growth did it give?
The growth was 93.3%.
